In the supplement of paper PMC4709259:
± gives the standard deviation.

What follows are compounds tested on Jurkat (assay: cell count relative to DMSO control (fraction of control); higher = more cells (less growth inhibition)). Conditions: 48 h.
In the case of CO[C@H]1C[C@@H]2CC[C@@H](C)[C@@](O)(O2)C(=O)C(=O)N2CCCC[C@H]2C(=O)O[C@H]([C@H](C)C[C@@H]2CC[C@@H](O)[C@H](OC)C2)CC(=O)[C@H](C)/C=C(\C)[C@@H](O)[C@@H](OC)C(=O)[C@H](C)C[C@H](C)/C=C/C=C/C=C/1C [Sirolimus (Rapamycin)] (concentration: 2.5 µM), the cell count is reported as 0.626 ± 0.074.
Compound C[C@@H]1C[C@H]2[C@@H]3CCC4=CC(=O)C=C[C@]4(C)[C@@]3(F)[C@@H](O)C[C@]2(C)[C@@]1(O)C(=O)CO [Dexamethasone] (concentration: 25 µM) has a cell count of 0.819 ± 0.11.
For CC(=O)O[C@@]12CO[C@@H]1C[C@H](O)[C@@]1(C)C(=O)[C@H](O)C3=C(C)[C@@H](OC(=O)[C@H](O)[C@@H](NC(=O)OC(C)(C)C)c4ccccc4)C[C@@](O)([C@@H](OC(=O)c4ccccc4)[C@H]21)C3(C)C [Docetaxel (Taxotere)] (concentration: 25 nM), the cell count was 0.518 ± 0.052.
Work on CCc1nc(N)nc(N)c1-c1ccc(Cl)cc1 [Pyrimethamine] (concentration: 25 µM) yielded a cell count of 0.2 ± 0.033.
For CN(C)CC(c1ccc(O)cc1)C1(O)CCCCC1 (stereo unspecified) [Desvenlafaxine Succinate Hydrate] (concentration: 25 µM), the cell count was 0.64 ± 0.09.
